Source: PubChem BioAssay AID1347416 (National Center for Advancing Translational Sciences (NCATS), 2020)
Hit rate of the full screen: of about 4,100 compounds, about 1,600 (39%) were called active. Another 25% or so got no clear call; they are omitted. Some of the results follow. Values without a mark were called inactive. Calls follow the shape of the dose curve; as a rule, active = well fitted inhibition curve with a large enough effect; inconclusive = small, poorly fitted or top-dose-only effect; inactive = no such curve, though single readings can be large or run the other way.

Assay: qHTS Validation assay for Inhibitors of Plasmodium falciparum Dd2 growth in vitro; also: nearly all actives have a fitted effect of over 70% in size
Details: P. falciparum Dd2 in RBCs, SYBR Green growth, 72 h; series mostly up to 28.7 µM; activity change, negative = inhibition: at the top concentration
Procedure, shortened: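 P. falciparum Dd2-infected red blood cells (2.5% hematocrit, 0.3% parasitemia) grown 72 h at 37 °C under 5% O2 with compounds in a titration, 29 uM to 0.5 nM final. Growth read as SYBR Green-1 fluorescence after ~16 h lysis; artesunate 300 nM as positive control.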
% is scaled to controls: 0 for no effect and ±100 for the full control effect; potency is read from the fitted curve at half-maximal effect.

| SMILES | activity change, negative = inhibition | Potency |
| --- | --- | --- |
| CCOc1cccc(CC(=O)Nc2ccc3nc(N4CCCCC4)cc(C)c3c2)c1OCC | – | 6.68 µM (active) |
| CC(C)c1ccc(NC(=O)CSc2nc(=O)n(Cc3ccccn3)c3c2CCC3)cc1 | -16.5% | – |
| COC[C@@H]1CN(Cc2cn[nH]c2-c2ccccc2)C[C@H]1c1nc(C)no1 | -4.59% | – |
| COc1cc(NC(=O)c2nnn(Cc3ccc(F)cc3)c2N)cc(OC)c1 | -13.8% | – |
| CN(C(=O)Cn1c(=O)n(Cc2ccc(C(=O)NCc3ccc4c(c3)OCO4)cc2)c(=O)c2ccccc21)c1ccccc1 | 6.13% | – |
| CCc1cc(C(=O)c2ccccc2)c(N)s1 | 35.9% | – |
| COc1ccc(C(=O)N2CCC(c3nc(C4CCOCC4)no3)CC2)cn1 | 2.15% | – |
| CC1=C[C@@H](CNC(C)C)[C@H](C(C)C)C[C@H]1Cc1nnc(-c2ccc(C)cc2)o1 | – | 13.7 µM (active) |
| Cc1cc(Nc2ccccc2)nc2cc(O)ccc12 | – | 0.422 µM (active) |
| O=C(N[C@H]1C[C@H]2C(=O)NC[C@@H](CCC(=O)N3CCN(c4ccccc4)CC3)N2C1)C1CC1 | 57.6% | – |
| COc1cc2nc(Nc3ccc(C)c(C)c3)nc(N)c2cc1OC | – | 0.75 µM (active) |
| COCCN1C(=O)CC[C@]2(C(=O)NCc3ccccc3Cl)CCCC[C@@H]12 | -5.07% | – |
| CCN1Cc2nc(OC)c(CNC(=O)C(C)n3cc(C)cn3)cc2C1=O (stereo not drawn) | 0% | – |
| Cn1c(=S)[nH]c2sc3c(c2c1=O)CCC(C(C)(C)C)C3 (stereo not drawn) | – | 5.31 µM (active) |
| COc1ccc(OCCn2cc(C(=O)c3ccco3)c3ccccc32)cc1 | – | 2.11 µM (active) |
| CCCn1c(C)cnc1CC1CCN(S(=O)(=O)c2ccc3c(c2)CCC3)C1 (stereo not drawn) | – | 9.44 µM (active) |
| Cc1c(CN2CC(Oc3ccccc3C(=O)NCc3ccccc3)C2)cnn1C | – | 4.22 µM (active) |
| C#CCN(C)Cc1nc(C2(O)CCN(C(C)=O)CC2)cs1 | 10.6% [at 43.1 µM] | – |
| COc1ccc(S(=O)(=O)N2CCC(Oc3ncccc3C(=O)N3CCOCC3)C2)cc1 (stereo not drawn) | 17.3% | – |
| O=S(=O)(c1ccc(Cl)cc1)N1CCN(C(=S)Nc2ccccc2F)CC1 | – | 2.37 µM (active) |
| CC(=O)Nc1ccc(NS(=O)(=O)c2cc(Br)cc3c2N(C(=O)C2CC2)CC3)cc1 | 25.6% | – |
| CCn1cc(C(=O)N2CCN(c3cc(Cl)ccc3C)CC2)c(=O)c2cc(S(=O)(=O)N3CCCCC3)ccc21 | 35.7% | – |
| Cc1cc(C)n(CC(=O)N[C@@H]2CN(Cc3cccnc3)C[C@H]2CN(C)C)n1 | 8.7% | – |
| Cn1c(CN2CCCCC2)nnc1C1CCCN(C(=O)c2cocn2)C1 (stereo not drawn) | 0% | – |

| SMILES | activity change, negative = inhibition | Potency |
| --- | --- | --- |
| O=C(O)/C=C/c1cccc(NC(=O)c2ccc(Cl)cc2)c1 | 26.1% | – |
| O=C(N/N=C/c1ccc(OCc2ccccc2)cc1)c1ccco1 | – | 13.3 µM (active) |
| CC(C)CNc1nnnc2c1sc1nc(N3CCOCC3)c3c(c12)CCCC3 | – | 15 µM (active) |
| Cc1ccc(CNC(=O)c2ccc(N3CCC4(CC3)CC(c3cccc(Br)c3)=NO4)c(NC(=O)c3ccco3)c2)cc1 | – | 8.41 µM (active) |
| Cc1nc(-c2cccc(Cl)c2)n(CC(=O)NCc2ccc(F)cc2)c(=O)c1CCO | 28.7% | – |
| CC(C(=O)N1CCCC1)N1CCN(S(=O)(=O)c2ccc(C(C)(C)C)cc2)CC1 (stereo not drawn) | – | 3.35 µM (active) |
| O=C(NC1CCCN(c2cc(-c3ccccc3)[nH]n2)C1)c1ccccc1 (stereo not drawn) | 1.56% | – |
| O=S(=O)(c1ccc2ccccc2c1)N1CCN(C(=S)Nc2ccccc2F)CC1 | – | 4.22 µM (active) |
| Cc1cc(C(F)(F)F)nn1CC(=O)NCCc1ncc(C)n1CC1CC1 | – | 10.6 µM (active) |
| CN(C)c1ncc([N+](=O)[O-])cc1C(F)(F)F | 19.7% | – |
| COc1ccc(C2Cn3cnc(C(=O)N4CCC(C(=O)Nc5ccc(F)c(C)c5)CC4)c3CO2)cc1 (stereo not drawn) | 2.95% | – |
| O=c1c2c([nH]c3ccccc13)CCCC2 | – | 6.68 µM (active) |
| CC(NC(=O)Cn1c(-c2cccs2)cc2cc(F)ccc21)c1ccccc1 (stereo not drawn) | – | 2.66 µM (active) |
| Cc1cnc(C2CCC2)n1C1CCCN(C(=O)CCCc2ccccc2)C1 (stereo not drawn) | – | 15 µM (active) |
| CCOc1cccc(C2Nc3ccccc3-c3cc(C)nn32)c1O (stereo not drawn) | -12% | – |
| Cc1ccncc1C(=O)N1CCCC(c2nnnn2C)C1 (stereo not drawn) | -2.38% | – |
| O=C(Nc1nc(-c2ccccn2)cs1)c1cccc(S(=O)(=O)N2CCOCC2)c1 | – | 5.96 µM (active) |
| COc1ccc(C2=[N+](C)CCn3cccc32)c(OC)c1 | – | 10.6 µM (active) |
| CC1(C)Cc2c(c(N3CCOCC3)nc3snc(Br)c23)CO1 | – | 0.299 µM (active) |
| CCS(=O)(=O)N1CC(F)(F)C[C@H]1c1nc(CCOC)no1 | 13.7% | – |
| CC(=O)c1c(C)nc(C)nc1NC(=O)C(C)C | 16.1% | – |
| CCc1ccccc1CN1CCC(CO)(CN2CCCC2)CC1 | 0.298% | – |
| COc1cc(CN2CCC3(CC2)C(=O)NCN3Cc2ccc(Cl)cc2)ccc1F | 4.45% | – |
| Cc1oc2c(CN3CCCCC3)c(O)ccc2c(=O)c1-c1ccc(Cl)cc1 | – | 5.31 µM (active) |
